# Values without a mark were called inactive.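 The calls were made as follows: active = Lowers HeLa cell ATP signal, with fitted half-maximal potency at most twice the top tested dose in every run; inconclusive = runs disagree, or fits flat mid-range or poor; inactive = every run inactive, including signal rising.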
# Test: HeLa cell cytotoxicity, dose response, cytotoxicity control, CellTiter-Glo luminescence, dry powder, set 3 (AID 1117294)
# Settings: HeLa viability, ATP luminescence (CellTiter-Glo), 72 h
compound,measurement,setting,value
COc1ccc(C(=O)O)cc1S(=O)(=O)Nc1cccc(N2CCCCC2)c1C(F)(F)F,max activity,,15.2%
O=S(=O)(O)c1ccc(N2N=C(c3ccccc3)CC2c2ccccc2)cc1 (stereo not drawn),max activity,at 0.0015 µM,-32.4%
COc1ccc(C(=O)O)cc1S(=O)(=O)Nc1cc(C(F)(F)F)ccc1N1CCOCC1,max activity,at 0.003 µM,-16.9%
COc1ccc(C(=O)O)cc1S(=O)(=O)Nc1cc(C(F)(F)F)ccc1N1CCCCC1,max activity,at 0.0235 µM,-13.4%
same,max activity,at 12 µM,-15.9%
COc1ccc(C(=O)O)cc1S(=O)(=O)Nc1cc(C(F)(F)F)ccc1N(C)C,max activity,at 6 µM,-19%
COc1ccc(C(=O)O)cc1S(=O)(=O)N1CCN(c2ccc(C(F)(F)F)cc2N)CC1,max activity,at 12 µM,-20.1%
COc1ccc(C(=O)Nc2cccc(C(F)(F)F)c2)cc1S(=O)(=O)O,max activity,at 26 µM,-20.5%

# Reference: PubChem BioAssay AID1117294 (Broad Institute, 2014)
